This note sets out measurements from PubChem BioAssay AID651784 (National Center for Advancing Translational Sciences (NCATS), 2012).

“And” between values parts separate entries of the source, which are not always exact repeats. Equal values may be shown once. Inconclusive results are not listed. The source made the active and inactive calls. The call rests on the fitted dose curve; in most records, active means well fitted inhibition curve with a large enough effect; inconclusive means small, poorly fitted or top-dose-only effect; inactive means no such curve, though single readings can be large or run the other way.
Potency means the concentration at half of the fitted maximal effect.

This assay can be described thus: Acumen qHTS Assay for Inhibitors of the mTORC1 Signaling Pathway in MEF (Tsc2-/-, p53-/-) Cells: Hit Validation.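 Further: phospho-rpS6 Ser235/236 immunofluorescence normalized to propidium iodide cell count; nearly all actives have a fitted effect of over 65% in size.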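 On activity change, negative = inhibition: cells exposed to compound for 24 hours; plate controls were DMSO for no effect and 7.5 nM rapamycin control for full effect.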 Particulars: Acumen imaging; activity change, negative = inhibition: at 37.3 µM (top of the series). Background: Quantitative high-throughput screening tests each substance at several concentrations.
`COc1ccc(OC)c(Nc2c3c(nc4ccccc24)CCC3)c1`: the Potency is 3.29 µM (active).
On to `Cc1cccc(C)c1Nc1sc(C(=O)c2ccccc2)c(N)c1S(=O)(=O)c1ccccc1`, for which the Potency is 2.61 µM (active).
Consider `Cc1ccc(-c2nnn(CC(=O)N(CC(=O)NCCC(C)C)c3ccc(F)cc3)n2)cc1`, for which the activity change, negative = inhibition came to 20.3%.
Turning to `COc1cc(Cl)c(C)cc1NC(c1ccccc1)c1nnc(-c2ccccc2Cl)o1` (stereo not drawn), the activity change, negative = inhibition was -9.11%.
For the compound `CC1=C(C(=O)OC2CCCC2)C(c2ccccc2Cl)CC(=O)N1` (stereo not drawn), the activity change, negative = inhibition was -10.6%.
With `CCCS(=O)(=O)c1ncc(Cl)c(C(=O)Nc2c(C(=O)Nc3ccccc3)oc3ccccc23)n1`, the Potency is 0.585 µM (active).
On to `COc1ccc(Cl)cc1C1CC(=O)Nc2cc3c(cc21)OCCO3` (stereo not drawn), for which the activity change, negative = inhibition was -26.9%.
`Cc1cc(C)c(/C=C2\C(=O)Nc3ccccc32)[nH]1`: the activity change, negative = inhibition is 0.812% and 7.57%.
On the same count and under the same terms, in the case of `COc1ccc(S(=O)(=O)N(CCc2ccccc2)CC(=O)Nc2cccc(OC)c2)cc1` it was -19.2%; in that of `Cc1cccc(Nc2nnc(-c3ccc(C)c(S(=O)(=O)N4CCN(C)CC4)c3)c3ccccc23)c1`, -6.53%.
For the compound `CC(=O)N1CCCc2cc(S(=O)(=O)N(Cc3ccccc3)C(C)C)ccc21`, the activity change, negative = inhibition was -22.8%.
Regarding `CCS(=O)(=O)c1oc(-c2ccc(F)cc2)nc1S(=O)(=O)c1ccc(Br)cc1`, the Potency is 4.14 µM (active).
As to `CC(C)S(=O)(=O)c1oc(-c2cccs2)nc1S(=O)(=O)c1ccc(F)cc1`, the Potency was 0.736 µM (active).
As to `Oc1ccccc1Nc1nc(-c2ccccc2)c2cc(Cl)ccc2n1`, the activity change, negative = inhibition was -6.7%.
Turning to `CCOC(=O)N1CCN(Cc2nc3cc(NC(=O)c4ccccc4OC)ccc3n2C(C)C)CC1`, the activity change, negative = inhibition is -28.8%.
For `CCCCS(=O)(=O)c1oc(-c2cccs2)nc1S(=O)(=O)c1ccccc1`, the Potency is 2.07 µM (active).
On the same count and under the same terms, in the case of `COc1cc(C(=O)Nc2ccc(NC(=O)c3ccc(C(C)(C)C)cc3)cc2)cc(OC)c1OC` it was 10.4 µM (active).
The same measure, in the same setting: in the case of `O=C(NCc1ccccc1)c1nc(S(=O)(=O)Cc2ccccc2)ncc1Cl` it was 5.85 µM (active).
As for `CCN1CCOC(=O)C1CC(=O)Nc1ccc(Br)cc1` (stereo not drawn), the activity change, negative = inhibition was -3.02%.
With `CCCSc1oc(-c2ccco2)nc1S(=O)(=O)c1ccc(Br)cc1`, the activity change, negative = inhibition turned out to be 4.39%.
With `O=C(CC1(O)C(=O)N(CCc2ccccc2)c2ccc(Br)cc21)c1ccccc1O` (stereo not drawn), the Potency was 6.56 µM (active).
For `COc1cccc(-c2nc(SCC(=O)NCC3CCCO3)c(-c3ccc(F)cc3)[nH]2)c1` (stereo not drawn), the activity change, negative = inhibition is -3.33%.
For the compound `CCc1ccc(OCC(=O)Nc2ccc3oc(-c4ccc(OC)cc4)nc3c2)cc1`, the activity change, negative = inhibition was determined as 7.33%.
For the compound `COc1ccc(-c2nc3cc(NC(=O)Cc4ccc(Cl)cc4)ccc3o2)cc1OC`, the activity change, negative = inhibition is -60.1%.
For `COc1ccc(C(=O)Nc2ccc(OCc3cc(=O)n4ccccc4n3)cc2)cc1`, the activity change, negative = inhibition came to 7.16%.
For the compound `COc1ccc(CNCCC(c2ccc3c(c2)OCO3)c2ccccc2OC)cc1` (stereo not drawn), the activity change, negative = inhibition was -87.3%.
In the case of `CN1CCN(C(CNC(=O)C(=O)Nc2cccc(Cl)c2)c2ccc3c(c2)OCO3)CC1` (stereo not drawn), the activity change, negative = inhibition was -4.53%.
On to `CCOC(=O)c1c(NC(=O)c2cc(CC)on2)sc(C(C)=O)c1C`, for which the activity change, negative = inhibition amounted to 12%.
Take `Cc1c(C(=O)OC2CCC(C)CC2)[nH]c2c1C(=O)CC(c1ccccc1Cl)C2` (stereo not drawn): the activity change, negative = inhibition is -43.7%.
On to `CC1=Nc2cc(C(=O)NC3CCCC3)ccc2Sc2ccc(Br)cc21`, for which the activity change, negative = inhibition is -107%.
`CCn1c(CC2C(=O)N(C)c3ccc(Br)cc32)nc2ccccc2c1=O` (stereo not drawn): the activity change, negative = inhibition was -27%.
In the case of `COc1ccc(-c2nc(CCNC(=O)c3c(F)cccc3Cl)cs2)cc1`, the activity change, negative = inhibition was -0.104%.
For the compound `CCOc1ccc(CNC(=O)c2ccccc2NC(=O)c2nsc3ccccc23)cc1`, the activity change, negative = inhibition is -112%.
On to `CCCN(CCC)CCCNC(=O)C1CCN(c2nc3ccc(CC)cc3s2)CC1`, for which the Potency is 11.7 µM (active).
On to `COc1ccc(Cn2c(C(=O)O)c(CNCc3ccc(SC)cc3)c3ccc(OC)cc32)cc1`, for which the activity change, negative = inhibition was -12.2%.
For the compound `COc1ccc(OC)c(C(=O)CC2(O)C(=O)N(Cc3ccccc3C)c3ccccc32)c1` (stereo not drawn), the Potency was 2.61 µM (active).
As for `COc1ccc(CCNC(=O)C(C)n2nc(C)c3sc4ccccc4c3c2=O)c(OC)c1` (stereo not drawn), the activity change, negative = inhibition was -17.7%.
Consider `CCOC(=O)c1c(NC(=O)c2nc(S(C)(=O)=O)ncc2Cl)sc(C(C)=O)c1C`, for which the Potency was 4.14 µM (active).
